The target of experiment [1] is Paired box protein Pax-6 (Homo sapiens) (UniProt P26367). The experiment in a line: ATG_Pax6_CIS: Attagene CIS-FACTORIAL HepG2 Assay for human Paired Box 6 (PAX6) (AID 2282956). The conditions noted are these: HepG2 CIS-FACTORIAL PAX6 reporter transcription, RNA readout; actives raise or lower the signal. The method, boiled down: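 Transient MRTU transfection of HepG2 → compound exposure 24 h → TriZol RNA, oligo(dT) RT → PCR, 6-FAM primer extension, HpaI cut → capillary electrophoresis; activity fitted both directions against DMSO.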

Experiment [2] is described as follows: ATG_PXRE_CIS: Attagene CIS-FACTORIAL HepG2 Assay for human Pregnane X Receptor Element (PXRE) (AID 2282957). The conditions noted are these: HepG2 Attagene CIS-FACTORIAL PXRE reporter, mRNA; actives raise or lower the signal. The method, boiled down: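 Multiplexed cis-reporter assay in transiently transfected human HepG2 cells; 24 h chemical exposure. Reporter transcripts quantified by RT-PCR with fluorescent labeling and capillary electrophoresis.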

Experiment [3] in a line: ATG_PPRE_CIS: Attagene CIS-FACTORIAL HepG2 Assay for human Peroxisome Proliferator-activated Response Element (PPRE) (AID 2282958). The conditions noted are these: HepG2 PPRE cis-element reporter, Attagene transcription factor profiling; actives raise or lower the signal. The method, boiled down: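 Cells are first transfected transiently with the multiplexed reporter library, then dosed for 24 h. Total RNA is reverse-transcribed, amplified, fluorescently end-labeled and HpaI-cut before capillary electrophoresis; activity is fitted bidirectionally against DMSO controls.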

The nature of experiment [4]: ATG_Sox_CIS: Attagene CIS-FACTORIAL HepG2 Assay for human SRY-box transcription factor (SOX) (AID 2282960). The note with it: HepG2 Attagene cis-factorial SOX reporter, mRNA; actives raise or lower the signal. The procedure, abridged: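 Transient MRTU transfection of HepG2; 24 h compound incubation; TriZol RNA, oligo(dT) RT, PCR, 6-FAM primer extension, HpaI cut, CE. Bidirectional fit, DMSO = baseline.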

For experiment [5], the target named is Transcription factor Sp1 (Homo sapiens) (UniProt P08047). The experiment in a line: ATG_Sp1_CIS: Attagene CIS-FACTORIAL HepG2 Assay for human Specificity Protein 1 (Sp1) (AID 2282961). The conditions noted are these: HepG2 Sp1 cis-reporter transcription, actives raise or lower the signal. The procedure, abridged: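 Endogenous Sp1 activity was gauged in human liver HepG2 cells bearing transfected reporter units under a cis-regulating promoter. After 24 h dosing, reporter mRNA was quantified by RT-PCR with capillary electrophoresis, and activity fitted bidirectionally versus DMSO.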

A short description of experiment [6]: ATG_SREBP_CIS: Attagene CIS-FACTORIAL HepG2 Assay for human Sterol Regulatory Element Binding (SREBP) (AID 2282962). The note with it: HepG2 Attagene cis-factorial SREBP reporter, mRNA; actives raise or lower the signal. The procedure, abridged: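 Transfected HepG2 (cis-regulated reporter library, endogenous TFs) → compound 24 h → total RNA → oligo(dT) RT → reporter-specific PCR → FAM primer extension, HpaI cut → CE fluorescence. Fit bidirectional vs DMSO.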

Experiment [7] deals with Signal transducer and activator of transcription 3 (Homo sapiens) (UniProt P40763). The experiment is described as follows: ATG_STAT3_CIS: Attagene CIS-FACTORIAL HepG2 Assay for human Signal Transducer and Activator of Transcription 3 (STAT3) (AID 2282963). The note with it: HepG2, Attagene cis-factorial STAT3 reporter transcription; actives raise or lower the signal. The procedure, abridged: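 After a 24 h compound incubation, total RNA from MRTU-transfected HepG2 cells was converted to cDNA and reporter sequences PCR-amplified, labelled and profiled by capillary electrophoresis. Gain and loss of signal were referenced to DMSO.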

The nature of experiment [8]: ATG_TA_CIS: Attagene CIS-FACTORIAL HepG2 Assay for human TA Basal Promoter (AID 2282964). The conditions noted are these: HepG2 Attagene CIS-factorial TA basal promoter reporter; actives raise or lower the signal. The procedure, abridged:
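Steps: transfect HepG2 with MRTUs; dose 24 h; isolate RNA, DNase-treat, reverse-transcribe; PCR and FAM-label reporter cDNA; digest with HpaI 2h at 37 C; run capillary electrophoresis. Activity fitted both directions against DMSO.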

Experiment [9] can be described thus: ATG_TCF_b_cat_CIS: Attagene CIS-FACTORIAL HepG2 Assay for human T-Cell-Factor with beta-catenin (TCF/b-cat) (AID 2282965). The note with it: HepG2 TCF/beta-catenin cis-reporter transcription, actives raise or lower the signal. The procedure, abridged: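 Measured: reporter mRNA in HepG2 transiently transfected with cis-promoter reporter units, 24 h after chemical addition. Fitting was bidirectional, DMSO as negative control.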

A short description of experiment [10]: ATG_TAL_CIS: Attagene CIS-FACTORIAL HepG2 Assay for human TAL Basal Promoter (AID 2282966).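 Also: background control endpoint measuring basal TAL promoter reporter mRNA not a specific factor.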 The note with it: HepG2 Attagene cis-factorial TAL promoter reporter; actives raise or lower the signal. The procedure, abridged: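 Steps: transfect HepG2 with multiple reporter transcription units; dose 24 h; isolate RNA, reverse-transcribe, PCR-amplify, label with 6-FAM, digest with HpaI; resolve by capillary electrophoresis. Bidirectional fitting against DMSO baseline.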

Experiment [11] can be described thus: ATG_TGFb_CIS: Attagene CIS-FACTORIAL HepG2 Assay for human Transforming Growth Factor (TGF) (AID 2282967). The conditions noted are these: HepG2 Attagene CIS TGFb reporter, mRNA transcription; actives raise or lower the signal. The method, boiled down:
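Cells were dosed for 24 hours, after which total RNA was reverse-transcribed and reporter sequences amplified, labeled and sized by capillary electrophoresis. Activity was fitted in both directions against DMSO.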

The nature of experiment [12]: ATG_VDRE_CIS: Attagene CIS-FACTORIAL HepG2 Assay for human Vitamin D Receptor Element (VDRE) (AID 2282968). The note with it: HepG2 VDRE cis-reporter transcription, actives raise or lower the signal. The procedure, abridged:
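In transiently transfected HepG2 liver cells, gain or loss of reporter mRNA after 24 h exposure is scored relative to DMSO, using fluorescence detection by capillary electrophoresis of RT-PCR products.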

Experiment [13] addresses X-box-binding protein 1 (Homo sapiens) (UniProt P17861). The experiment in a line: ATG_Xbp1_CIS: Attagene CIS-FACTORIAL HepG2 Assay for human X-box Binding Protein 1 (XBP1) (AID 2282972). The conditions noted are these: HepG2 XBP1 cis-element reporter, Attagene multiplex; actives raise or lower the signal. The procedure, abridged: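 HepG2, transient MRTU transfection (cis-promoter driven), 24 h compound exposure. Total RNA → oligo(dT) RT → PCR → 6-FAM labeling → HpaI cut → CE. Bidirectional fit vs DMSO.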

The target of experiment [14] is Nuclear receptor subfamily 1 group I member 3 (Homo sapiens) (UniProt Q14994). The experiment in a line: ATG_CAR_TRANS: Attagene TRANS-FACTORIAL HepG2 Assay for human Constitutive Androstane Receptor (CAR) (AID 2282969; active = hit-call score of the fitted dose curve at least 0.9, where 1 is the maximum;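 also: activators raise reporter mRNA above DMSO so AC50 marks induction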). The note with it: HepG2 Attagene TRANS-FACTORIAL CAR reporter. The method, boiled down: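 Readout is reporter mRNA induction, quantified by fluorescent primer extension and capillary electrophoresis after RT-PCR. Cells were HepG2 transiently carrying chimeric NR-Gal4 constructs with GAL4-UAS reporters, treated for 24 h; activity scored upward from DMSO.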

The target of experiment [15] is Estrogen receptor (Homo sapiens) (UniProt P03372). The experiment in a line: ATG_ERa_TRANS: Attagene TRANS-FACTORIAL HepG2 Assay for human Estrogen Receptor alpha (ERa) (AID 2282970; active = hit-call score of the fitted dose curve at least 0.9, where 1 is the maximum). The conditions noted are these: HepG2 Attagene TRANS ERa GAL4 reporter, mRNA. The procedure, abridged: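 Multiplexed cell-based reporter format in HepG2: chimeric ERa-Gal4 protein drives GAL4-UAS reporter transcription. Fluorescent reporter mRNA quantified by capillary electrophoresis 24 hours after dosing; endpoint fitted as signal gain against DMSO.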

The nature of experiment [16]: ATG_M_19_TRANS: Attagene TRANS-FACTORIAL HepG2 Assay for M19 Transcription Factor (Internal Marker) (AID 2282974; active = hit-call score of the fitted dose curve at least 0.9, where 1 is the maximum). The note with it: HepG2 Attagene TRANS-FACTORIAL M19 internal marker reporter. The procedure, abridged:
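Cells: human HepG2, transiently transfected with multiplexed reporter transcription units. Exposure: 24 h. Detection: RT-PCR of reporter mRNA with capillary electrophoresis. Analysis: gain-of-signal vs DMSO.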

For experiment [17], the target named is Steroid hormone receptor ERR1 (Homo sapiens) (UniProt P11474). The experiment is described as follows: ATG_ERRa_TRANS: Attagene TRANS-FACTORIAL HepG2 Assay for human Estrogen-Related Receptor alpha (ERRa) (AID 2282971; active = hit-call score of the fitted dose curve at least 0.9, where 1 is the maximum). The note with it: HepG2 Attagene TRANS reporter, ERRa transactivation. The procedure, abridged: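 Signal gain relative to DMSO for an ERRa-Gal4 chimeric receptor, read as reporter mRNA by RT-PCR/capillary electrophoresis. Human HepG2 liver cells, transient multiplex reporter transfection, 24 h chemical exposure.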

The target of experiment [18] is Estrogen-related receptor gamma (Homo sapiens) (UniProt P62508). The experiment in a line: ATG_ERRg_TRANS: Attagene TRANS-FACTORIAL HepG2 Assay for human Estrogen-Related Receptor gamma (ERRg) (AID 2282977; active = hit-call score of the fitted dose curve at least 0.9, where 1 is the maximum;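 also: hits increase reporter signal over DMSO so potencies reflect activators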). The conditions noted are these: HepG2 Attagene TRANS reporter, ERRg transactivation. The method, boiled down: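 Transient HepG2 transfectants, 24 h compound exposure, GAL4-UAS reporter mRNA by RT-PCR/6-FAM labelling/capillary electrophoresis; positive direction vs DMSO.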

Experiment [19] in a line: ATG_GAL4_TRANS: Attagene TRANS-FACTORIAL HepG2 Assay for GAL4 (Internal Marker) (AID 2282976; active = hit-call score of the fitted dose curve at least 0.9, where 1 is the maximum). The conditions noted are these: HepG2 Attagene TRANS GAL4 internal marker reporter. The method, boiled down:
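Liver HepG2 line bearing multiplexed GAL4-UAS reporter constructs; 24 h chemical treatment. Transcripts were quantified as fluorescent fragments on capillary electrophoresis after RT-PCR and HpaI cut, with activity fitted upward from DMSO.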

Results filed as inconclusive are left out. Activity calls are given as the source filed them. The calls were made as follows, unless noted: active = hit-call score of the fitted dose curve at least 0.9, where 1 is the maximum; inactive = score below 0.9.

Chain of Nuclear receptor subfamily 1 group I member 3 (Homo sapiens) (Q14994 whole entry, looked up, the tested form may be a part): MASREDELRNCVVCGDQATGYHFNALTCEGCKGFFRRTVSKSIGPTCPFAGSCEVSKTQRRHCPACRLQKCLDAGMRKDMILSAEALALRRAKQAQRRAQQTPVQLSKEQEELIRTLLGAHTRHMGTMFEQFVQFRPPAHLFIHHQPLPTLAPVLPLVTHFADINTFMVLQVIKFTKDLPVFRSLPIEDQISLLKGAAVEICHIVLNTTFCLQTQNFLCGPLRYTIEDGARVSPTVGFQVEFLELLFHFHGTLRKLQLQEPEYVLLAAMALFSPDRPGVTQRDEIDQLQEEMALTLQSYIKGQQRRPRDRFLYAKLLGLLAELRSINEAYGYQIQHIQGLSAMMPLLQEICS
Chain of Estrogen-related receptor gamma (Homo sapiens) (P62508 whole entry, looked up, the tested form may be a part): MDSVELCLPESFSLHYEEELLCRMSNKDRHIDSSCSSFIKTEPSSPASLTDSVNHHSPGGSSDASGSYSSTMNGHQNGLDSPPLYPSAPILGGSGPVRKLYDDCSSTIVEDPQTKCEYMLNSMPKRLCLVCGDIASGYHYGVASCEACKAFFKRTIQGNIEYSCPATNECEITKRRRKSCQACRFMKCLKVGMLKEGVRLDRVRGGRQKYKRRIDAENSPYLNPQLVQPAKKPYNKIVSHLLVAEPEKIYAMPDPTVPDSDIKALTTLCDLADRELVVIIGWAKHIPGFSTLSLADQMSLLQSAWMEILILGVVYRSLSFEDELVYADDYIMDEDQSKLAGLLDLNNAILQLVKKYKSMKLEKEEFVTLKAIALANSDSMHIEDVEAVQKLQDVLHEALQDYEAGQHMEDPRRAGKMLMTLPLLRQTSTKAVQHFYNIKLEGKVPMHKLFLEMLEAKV
Chain of Paired box protein Pax-6 (Homo sapiens) (P26367 whole entry, looked up): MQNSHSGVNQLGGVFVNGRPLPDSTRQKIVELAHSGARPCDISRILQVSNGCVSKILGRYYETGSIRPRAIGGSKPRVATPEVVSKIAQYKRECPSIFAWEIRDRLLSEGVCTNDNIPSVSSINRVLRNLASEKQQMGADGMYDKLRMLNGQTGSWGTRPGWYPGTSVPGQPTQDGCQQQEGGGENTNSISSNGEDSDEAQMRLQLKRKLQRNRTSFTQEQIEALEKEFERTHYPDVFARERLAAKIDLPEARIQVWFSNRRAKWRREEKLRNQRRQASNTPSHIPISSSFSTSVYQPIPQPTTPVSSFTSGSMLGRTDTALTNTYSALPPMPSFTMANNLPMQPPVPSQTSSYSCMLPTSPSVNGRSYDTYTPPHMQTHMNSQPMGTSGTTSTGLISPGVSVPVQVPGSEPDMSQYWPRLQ
Chain of Transcription factor Sp1 (Homo sapiens) (P08047 whole entry, looked up): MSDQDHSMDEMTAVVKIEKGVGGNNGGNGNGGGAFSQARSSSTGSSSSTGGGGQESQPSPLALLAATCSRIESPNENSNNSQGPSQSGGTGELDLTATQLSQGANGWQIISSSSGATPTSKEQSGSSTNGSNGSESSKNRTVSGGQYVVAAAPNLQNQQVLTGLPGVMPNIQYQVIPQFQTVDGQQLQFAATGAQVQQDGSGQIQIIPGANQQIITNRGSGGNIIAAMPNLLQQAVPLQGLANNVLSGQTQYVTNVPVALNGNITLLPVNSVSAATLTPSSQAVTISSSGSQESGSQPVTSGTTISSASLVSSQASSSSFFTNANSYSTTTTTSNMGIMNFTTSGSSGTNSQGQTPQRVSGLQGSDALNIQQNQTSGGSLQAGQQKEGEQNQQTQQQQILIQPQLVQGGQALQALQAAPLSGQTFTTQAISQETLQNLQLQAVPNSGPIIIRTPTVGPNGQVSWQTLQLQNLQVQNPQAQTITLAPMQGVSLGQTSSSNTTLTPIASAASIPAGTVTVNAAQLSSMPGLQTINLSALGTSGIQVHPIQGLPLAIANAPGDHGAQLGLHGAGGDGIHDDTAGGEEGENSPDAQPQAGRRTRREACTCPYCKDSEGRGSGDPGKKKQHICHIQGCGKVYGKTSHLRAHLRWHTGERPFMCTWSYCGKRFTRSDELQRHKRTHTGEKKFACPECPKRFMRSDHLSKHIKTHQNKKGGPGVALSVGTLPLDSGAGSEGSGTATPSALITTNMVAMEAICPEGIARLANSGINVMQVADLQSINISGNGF
Chain of Estrogen receptor (Homo sapiens) (P03372 whole entry, looked up, the tested form may be a part): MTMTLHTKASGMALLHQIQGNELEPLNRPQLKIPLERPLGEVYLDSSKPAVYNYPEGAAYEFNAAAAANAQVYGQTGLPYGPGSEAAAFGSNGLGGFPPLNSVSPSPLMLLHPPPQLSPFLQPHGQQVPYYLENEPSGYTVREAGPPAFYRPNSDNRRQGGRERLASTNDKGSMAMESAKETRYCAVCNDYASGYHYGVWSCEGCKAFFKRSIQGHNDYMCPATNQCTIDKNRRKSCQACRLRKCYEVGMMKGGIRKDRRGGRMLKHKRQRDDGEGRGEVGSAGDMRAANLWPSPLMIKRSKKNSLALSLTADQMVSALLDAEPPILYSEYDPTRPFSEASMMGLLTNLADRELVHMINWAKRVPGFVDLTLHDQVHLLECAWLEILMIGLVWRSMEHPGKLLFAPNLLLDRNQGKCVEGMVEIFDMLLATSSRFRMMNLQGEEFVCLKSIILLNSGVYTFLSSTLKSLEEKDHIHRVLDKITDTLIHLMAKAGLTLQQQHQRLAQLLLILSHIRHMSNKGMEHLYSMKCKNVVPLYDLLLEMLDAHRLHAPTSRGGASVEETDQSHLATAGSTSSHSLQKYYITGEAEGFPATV
Chain of Signal transducer and activator of transcription 3 (Homo sapiens) (P40763 whole entry, looked up): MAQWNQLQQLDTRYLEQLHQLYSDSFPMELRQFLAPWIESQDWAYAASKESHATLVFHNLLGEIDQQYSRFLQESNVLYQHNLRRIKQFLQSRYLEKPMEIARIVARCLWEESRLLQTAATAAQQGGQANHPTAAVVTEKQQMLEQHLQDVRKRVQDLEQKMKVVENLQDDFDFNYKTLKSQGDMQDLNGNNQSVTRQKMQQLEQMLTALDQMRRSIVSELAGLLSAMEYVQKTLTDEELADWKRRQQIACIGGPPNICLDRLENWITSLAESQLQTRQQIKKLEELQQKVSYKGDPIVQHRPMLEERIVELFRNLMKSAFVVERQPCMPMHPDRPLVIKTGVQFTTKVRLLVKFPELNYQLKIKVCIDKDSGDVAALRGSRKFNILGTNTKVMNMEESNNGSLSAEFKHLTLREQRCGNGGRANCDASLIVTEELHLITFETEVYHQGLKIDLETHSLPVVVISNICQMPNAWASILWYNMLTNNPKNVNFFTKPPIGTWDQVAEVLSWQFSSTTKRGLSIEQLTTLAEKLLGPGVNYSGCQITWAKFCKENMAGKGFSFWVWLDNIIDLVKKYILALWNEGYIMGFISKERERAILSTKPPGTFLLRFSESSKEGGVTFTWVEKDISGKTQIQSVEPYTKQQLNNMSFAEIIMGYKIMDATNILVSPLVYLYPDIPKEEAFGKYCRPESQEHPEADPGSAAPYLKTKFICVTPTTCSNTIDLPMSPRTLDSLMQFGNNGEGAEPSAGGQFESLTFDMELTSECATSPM
Chain of X-box-binding protein 1 (Homo sapiens) (P17861 whole entry, looked up): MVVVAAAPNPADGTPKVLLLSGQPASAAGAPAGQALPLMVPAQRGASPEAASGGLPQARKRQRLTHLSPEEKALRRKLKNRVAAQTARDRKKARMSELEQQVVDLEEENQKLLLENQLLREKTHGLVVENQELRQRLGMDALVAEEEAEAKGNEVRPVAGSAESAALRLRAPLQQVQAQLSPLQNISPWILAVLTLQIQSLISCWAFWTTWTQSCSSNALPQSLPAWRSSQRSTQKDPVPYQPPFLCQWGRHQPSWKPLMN
Chain of Steroid hormone receptor ERR1 (Homo sapiens) (P11474 whole entry, looked up, the tested form may be a part): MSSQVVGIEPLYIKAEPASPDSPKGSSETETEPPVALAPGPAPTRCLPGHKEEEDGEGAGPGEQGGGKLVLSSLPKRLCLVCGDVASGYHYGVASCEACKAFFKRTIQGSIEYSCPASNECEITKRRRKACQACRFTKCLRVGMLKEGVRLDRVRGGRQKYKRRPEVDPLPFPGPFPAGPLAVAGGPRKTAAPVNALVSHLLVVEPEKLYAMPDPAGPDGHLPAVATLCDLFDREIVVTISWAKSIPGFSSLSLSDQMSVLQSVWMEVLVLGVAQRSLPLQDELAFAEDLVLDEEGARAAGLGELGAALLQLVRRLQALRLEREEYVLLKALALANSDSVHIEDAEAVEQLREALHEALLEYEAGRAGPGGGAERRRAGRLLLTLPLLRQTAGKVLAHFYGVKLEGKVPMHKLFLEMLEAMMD

For the molecule `C=CC[N+](C)(C)CC=C`, the molecule was classed as inactive in [1], in [2], in experiment [3], in experiment [4], in [5] and in experiment [6]. In addition, the molecule was classed as inactive in experiment [7], in [8], in experiment [9], in experiment [10], in [11] and in experiment [12]. In [13], the result was inactive.
`CCOC(=S)SSC(=S)OCC`: the outcome in experiment [1], in [2], in experiment [3], in experiment [4], in [5] and in experiment [6] was inactive. The molecule was classed as inactive in [7], in experiment [9], in [10], in [12], in experiment [14] and in [15]. The result in experiment [13] was inactive.
With `CCCCCCCCCCC(CO)CCCCCCCC` (stereo unspecified), the molecule was classed as inactive in experiment [1], in experiment [2], in experiment [3], in [4], in experiment [5] and in [6]. Moreover, the molecule was classed as inactive in experiment [7], in [8], in [9], in [10], in experiment [11] and in experiment [12]. Further, the molecule was classed as inactive in experiment [14], in experiment [13] and in experiment [16].
Turning to `CC(C)(COC(=O)c1ccccc1)COC(=O)c1ccccc1`, the molecule was classed as inactive in experiment [1], in [3], in [4], in experiment [5], in experiment [7] and in experiment [8]. In addition, the result in [9], in experiment [10], in [14] and in [13] was inactive. Also, the AC50 in experiment [2] was 34.7 µM (active); in [11] it was 100 µM (active); in [12], 45.8 µM (active).
On to `Nc1cccc(S(=O)(=O)c2cccc(N)c2)c1`, for which the result in experiment [1], in [2], in experiment [3], in experiment [4], in experiment [5] and in experiment [6] was inactive. In addition, the result in [7], in experiment [8], in experiment [9], in experiment [10], in experiment [12] and in experiment [14] was inactive. In addition, the molecule was classed as inactive in [15], in experiment [17], in experiment [13] and in experiment [18].
For `OCCN1CCNCC1`, the call in experiment [1], in experiment [2], in experiment [3], in experiment [4], in experiment [5] and in [6] was inactive. Further, the outcome in [7], in experiment [9], in experiment [10], in experiment [12], in experiment [13] and in experiment [18] was inactive.
Turning to `COC(=O)OC`, the molecule was called inactive in [1], in experiment [2], in experiment [3], in experiment [4], in experiment [6] and in experiment [7]. The result in experiment [9], in experiment [10], in [11], in [14], in experiment [17] and in experiment [13] was inactive. For the same molecule, the result in experiment [16] and in experiment [18] was inactive.
On to `CC1COc2ccccc2N1C(=O)C(Cl)Cl` (stereo unspecified), for which the figures for the AC50 in experiment [1], in [2] and in experiment [12] were 26.7 µM (active), 26.6 µM (active) and 17.7 µM (active), respectively. Besides, the outcome in experiment [3], in experiment [4], in experiment [5], in [6], in experiment [7] and in experiment [8] was inactive. For the same molecule, the outcome in experiment [9], in experiment [10], in [11], in experiment [15], in [13] and in experiment [16] was inactive.
Turning to `CCCCOCCOCCSC#N`, the molecule was classed as inactive in experiment [1], in experiment [3], in experiment [4], in [6], in [7] and in experiment [8]. In addition, the result in experiment [9], in experiment [10], in experiment [11], in experiment [12], in experiment [14] and in experiment [13] was inactive. Also, the call in experiment [16] and in experiment [19] was inactive. Moreover, the AC50 in [2] is 1.92 µM (active).

The record behind these values is PubChem BioAssay (EPA / NIEHS).
